A selection: hits, their analogues and other compounds. The true share with any hit is near 10%.
G9a inh – qHTS Assay for Inhibitors of Histone Lysine Methyltransferase G9a; 350,000 tested, 8.8% active; Histone-lysine N-methyltransferase EHMT2 (Homo sapiens), Q96KQ7; G9a H3K9 monomethylation, AlphaScreen, 2 h; Potency, µM (doses to about 102 µM), inactives show at the top dose activity, negative = inhibition, hits mostly inhibitors; also: % is scaled to controls: 0 for no effect and ±100 for the full control effect; nearly all actives have a fitted effect of over 75% in size
Target sequence (Q96KQ7 913-1193 limits assumed): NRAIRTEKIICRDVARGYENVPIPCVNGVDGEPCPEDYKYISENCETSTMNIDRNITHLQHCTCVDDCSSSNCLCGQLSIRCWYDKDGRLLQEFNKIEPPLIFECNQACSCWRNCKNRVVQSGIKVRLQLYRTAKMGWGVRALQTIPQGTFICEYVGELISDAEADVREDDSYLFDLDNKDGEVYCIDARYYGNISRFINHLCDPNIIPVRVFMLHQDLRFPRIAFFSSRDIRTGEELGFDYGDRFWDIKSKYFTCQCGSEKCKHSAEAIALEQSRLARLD
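Readings reflect AlphaScreen signal from monomethyl-H3K9 antibody detection. HMT at 20 nM; substrate b-H3K9 500 nM; cofactor SAM 20 uM; 2 h RT reaction; compounds tested as titrations in qHTS with 15 min preincubation.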
HP1b chromo inh – HTS for Inhibitors of HP1-beta Chromodomain Interactions with Methylated Histone Tails. AID 540317, 2011. 390,000 tested, 0.56% active. Potency, µM (doses to about 114 µM), inactives show at the top dose activity change, negative = inhibition, usual class: inhibitors. AlphaScreen HP1-beta / biotin-H3K9me3 peptide binding; also: nearly all actives have a fitted effect of over 70% in size
Target sequence (P83916 whole entry, looked up): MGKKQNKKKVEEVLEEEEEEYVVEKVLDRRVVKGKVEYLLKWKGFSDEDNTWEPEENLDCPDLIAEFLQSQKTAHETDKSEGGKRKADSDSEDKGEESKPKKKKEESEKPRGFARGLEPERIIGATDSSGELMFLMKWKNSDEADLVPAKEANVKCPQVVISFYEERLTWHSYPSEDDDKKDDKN
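HP1-beta protein (50 nM final) preincubated 30 min at room temperature with biotinylated H3(1-18)K9me3 peptide (50 nM) in PBS pH 7.4, 0.01% Tween-20, then compound added for 30 min. AlphaScreen streptavidin donor/nickel chelate acceptor beads (10 ug/mL final), 30 min dark, luminescence read.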
JMJD2A Tudor – qHTS Assay for Inhibitors of JMJD2A-Tudor Domain; Lysine-specific demethylase 4A (Homo sapiens), O75164; AlphaScreen JMJD2A-Tudor / H3K4me3 peptide binding; Potency, µM (top dose mostly 114 µM), inactives show at the top dose activity change, negative = inhibition, actives largely listed as inhibitors; 390,000 tested, 4.4% active; AID 504339, 2011; also: % is scaled to controls: 0 for no effect and ±100 for the full control effect; nearly all actives have a fitted effect of over 50% in size
BAZ2B inh – qHTS Assay for Inhibitors of BAZ2B; Bromodomain adjacent to zinc finger domain protein 2B (Homo sapiens), Q9UIF8; AlphaScreen BAZ2B-H3K14Ac peptide displacement; Potency, µM (titrated, usually from 114 µM), for inactives: at the highest dose activity change, negative = inhibition, usual class: inhibitors; 360,000 tested, 4.4% active; AID 504333, 2011; also: % is scaled to controls: 0 for no effect and ±100 for the full control effect; nearly all actives have a fitted effect of over 60% in size
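Protein-peptide AlphaScreen: BAZ2B 50 nM, b-H3K14Ac 50 nM, 1x PBS pH 7.4 + 0.01% Tween-20. Preincubation 30 min RT; cpd 30 min RT (top 110 uM); beads 20 min RT, light-protected.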
L3MBTL1 inh – qHTS Assay for the Inhibitors of L3MBTL1; Lethal(3)malignant brain tumor-like protein 1 (Homo sapiens), Q9Y468; AlphaScreen L3MBTL1–H3K9me1 peptide binding; Potency, µM (doses to about 57.1 µM), for the others: at the highest dose activity, negative = inhibition, usual class: inhibitors; 230,000 tested, 0.66% active; AID 485360, 2010; also: % is scaled to controls: 0 for no effect and ±100 for the full control effect; nearly all actives have a fitted effect of over 60% in size
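First, the protein-peptide complex forms for 30 min at room temperature (L3MBTL1 50 nM, biotinylated H3K9me1 peptide 75 nM). Next, compounds are pin-transferred and incubated 30 min. Finally, AlphaScreen beads are added and read after 30 min.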
GLS inhibitor – qHTS for Inhibitors of Glutaminase (GLS); Glutaminase kidney isoform, mitochondrial (Homo sapiens), O94925; GLS enzymatic activity, qHTS titration; Potency, µM (top dose mostly 45.5 µM), inactives show at the top dose activity change, negative = inhibition, actives largely listed as inhibitors; 410,000 tested, 0.21% active; AID 624170, 2012; also: % is scaled to controls: 0 for no effect and ±100 for the full control effect
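Assay buffer: 45 mM KH2PO4 pH 8.2, 0.02% Tween-20. hKGA acts on L-glutamine (1 mM solution added); product glutamate is reported by an oxidase/peroxidase Amplex Red coupling, with fluorescence taken at baseline and 30 min.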
* = called active by the depositor; u = inconclusive; x = not tested or not shown; [ ] = dose if it differs, or a comment. Calls follow the shape of the dose curve; as a rule, active = well fitted curve in the direction sought with a large enough effect; inconclusive = small, poorly fitted or top-dose-only effect, or another doubt; inactive = no such curve, though single readings can be large; an effect the other way counts as inactive or inconclusive. Potency is read from the fitted curve at half-maximal effect.

SMILES	G9a inh	HP1b chromo inh	JMJD2A Tudor	BAZ2B inh	L3MBTL1 inh	GLS inhibitor
O=C(N=C1c2ccccc2CN1c1cccc(Cl)c1)c1cccnc1	50µM*	50%	0%	-8%	-5%	-8%
CCn1cc2nc(SCc3ccccc3Cl)n(Cc3ccc(OC)cc3)c(=O)c2n1	-28%[59 µM]	-19%	u	-11%	x	-12%
CN1CCN(/N=C/c2ccc(Br)cc2)CC1	u	21%	-33%	12%	-11%	-8%
N#CC1=C(N)NC(SCc2ccccc2)=C(C#N)C12CCCC2	79µM*	7%	u	-35%	-17%	0%
CC1CCC(N2CCN(C(=O)c3ccccc3F)CC2)CC1 (stereo not given)	16µM*	u	28µM*	79µM*	-6%	0%
O=C(COc1cccc(C(F)(F)F)c1)N1CCN(c2ccc(O)cc2)CC1	7.9µM*	79µM*	56µM*	x	-23%	u
Cn1c2ccccc2c2ccc3c(c21)C(=O)C=CC3=O	x	11µM*	16µM*	x	x	35%
COc1cc(/C=C/C(=O)OCC(=O)NCc2ccco2)ccc1O	40µM*	8%	-11%	-17%	-7%	4%
CC1CN2C(c3ccc([N+](=O)[O-])cc3)=CSC2=N1 (stereo not given)	14%[0.501 µM]	u	79µM*	-6%	2%[2.29 µM]	-22%
CC(=O)Nc1ccc(NC(=O)C(C)OC(=O)c2cccc(S(=O)(=O)N3CCCCCC3)c2)cc1 (stereo not given)	-10%	17%	-2%	-36%	0%	-4%
C=CCn1cnc2c(sc3nc(C)cc(C)c32)c1=O	-9%	42%	-17%	-1%	0%	2%
C=CCOC(=O)/C=C/C(=O)NC(N)=O	8.9µM*	18µM*	u	0%	x	3%
COC(=O)C1=C(C(=O)OC)C(C(=O)OC)C(C(=O)OC)C(C(=O)OC)(C(=O)OC)C(C(=O)OC)=C1C(=O)OC (stereo not given)	x	50µM*	89µM*	x	x	9%
COCc1c(Br)c(C)nc(OCC(=O)N/N=C/c2ccco2)c1C#N	u	27%	-27%	89µM*	x	-5%
O=C(NCc1ccc(F)cc1)C(=O)NCC(c1ccco1)S(=O)(=O)c1cccs1 (stereo not given)	-27%[59 µM]	46%	-1%	-8%	x	7%
C[C@@H](Nc1nc(Cl)nc2nc[nH]c12)c1ccccc1	x	38%	-5%	x	x	x
Cc1cc(C)c(NC(=O)Cn2c(=O)n(CC(=O)NCc3ccccc3Cl)c(=O)c3sccc32)c(C)c1	1%[59 µM]	27%	9%	1%	x	-6%
COc1ccccc1NC(=O)c1sc2nc3c(cc2c1N)CCCCCC3	-5%[59 µM]	33%	3%	1%	x	0%
CC(C)C1Cc2c(C#N)c(N)n(C)c(=S)c2CO1 (stereo not given)	50µM*	25%	-12%	-13%	-2%	0%
COc1ccc(/C(C)=N/NC(=O)c2ccc(N(C)C)cc2)cc1	x	30%	-13%	-4%	-5%	30%
O=C(CC1C(=O)NCCN1Cc1cccc(C(F)(F)F)c1)NC1CCCCCC1 (stereo not given)	40µM*	20%	-30%	-21%	x	3%
CC(=O)NC(c1ccc([N+](=O)[O-])cc1)c1c(O)ccc2ccccc12 (stereo not given)	45µM*	2%	u	-38%	-21%	18%
Cn1c(=Nc2ccccc2)sc2ccccc21	57%[59 µM]	63%	126%	73%	x	1%
CCN(C(=O)CSc1nnc2ccccn12)c1c(N)n(Cc2ccccc2)c(=O)[nH]c1=O	50µM*	52%	2%	5%	8%	-15%
Cc1ccc(NC(=O)N2CCC(CN3CCC(C)CC3)CC2)cc1F	-20%[59 µM]	27%	-3%	-12%	x	-5%
SMILES	G9a inh	HP1b chromo inh	JMJD2A Tudor	BAZ2B inh	L3MBTL1 inh	GLS inhibitor
Cn1c(=O)n(CCOc2ccc([N+](=O)[O-])cc2)c2ccccc21	-7%[12.7 µM]	14%	-18%	-8%	3%	-10%
C[n+]1ccc(/C=C/c2ccc(Br)cc2)cc1	u	14%	-3%	56µM*	2%	-6%
CC(CCO)Nc1nc2c(c(=O)n(C)c(=O)n2C)n1Cc1ccc(Br)cc1 (stereo not given)	-10%[59 µM]	25%	-19%	-26%	x	9%
Cc1ccc2[nH]c3c(c2c1)CN(C(=O)CN1CCCc2ccccc21)CC3	3.2µM*	u	28µM*	-14%	12%	2%
CC(=O)N1CCc2c(sc3c2c(=O)n(CCc2ccccc2)c(=O)n3CC(=O)Nc2ccccc2F)C1	-5%[59 µM]	-5%	-27%	-6%	x	-14%
COc1ccc(C(NC(C)=O)c2ccc3cccnc3c2O)c(OC)c1 (stereo not given)	44%[59 µM]	26%	79µM*	28µM*	u	18%
Cc1ccc(Cn2c(=O)n(Cc3ccccc3)c(=O)c3oc4ccccc4c32)cc1	-9%[59 µM]	25%	-10%	-13%	x	14%
CC(=O)Nc1ccc(NC(=O)CCS(=O)(=O)c2ccc3c(c2)CC(=O)N3C)cc1	-3%[59 µM]	18%	-3%	-1%	x	0%
COc1cc(NC(=O)COCc2cc(-c3ccc(F)cc3)on2)cc(OC)c1OC	u	41%	-6%	-24%[57.1 µM]	x	-6%
COc1ccc(CCC(=O)NCCc2ccc(OC)c(OC)c2)cc1	-12%	2%	-15%	6%	x	-9%
CC(/C=C/c1ccc(Cl)o1)=C\C(=O)O	50µM*	13%	-26%	u	u	1%
CCN1C=C(Cc2cccs2)C2=C(C1)C(c1cccs1)C(C#N)=C(N)O2 (stereo not given)	u	-34%	u	35µM*	u	15%
Cc1cccc(NC(=O)CSCC(=O)N(CCC(C)C)c2c(N)n(Cc3ccccc3)c(=O)[nH]c2=O)c1	40µM*	17%	-5%	-15%	6%	-7%
CCc1nn2c(=O)cc(COC(=O)c3ccccc3NC(=O)c3ccc(C(C)(C)C)cc3)nc2s1	10%[59 µM]	31%	-5%	-2%	x	-4%
CCCCN(C(=O)c1ccc2c(c1)OCO2)c1ccccc1	50µM*	8%	-2%	4%	4%	0%
O=C(Nc1ccc(N2CCCC2)cc1)C(Cl)c1ccccc1 (stereo not given)	10µM*	45µM*	28µM*	50µM*	-7%	-20%
CC(C)Cn1c(SCC(=O)N(C)c2c(N)n(Cc3ccccc3)c(=O)[nH]c2=O)nc2ccccc21	16µM*	u	-22%	8%	3%	1%
